Laboratory results as given in PubChem BioAssay (NCI).
About 79,000 compounds went through this panel and 15% of them were active in at least one assay; those are over-represented in the sample as a whole. Activity calls are given as the source filed them. Rule as the data show it: active = growth inhibition above about 70%; inactive = the rest.

What was measured:
[1] = NCI Yeast Anticancer Drug Screen. Data for the rad50 strain (AID 155);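 also: 0% = growth of vehicle-only cultures of the same strain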; conditions: S. cerevisiae rad50 strain growth inhibition; at 50.0 µM; active compounds read high
Outline: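 A DNA repair-deficient yeast mutant serves as the test organism; compound-induced growth inhibition is calculated against vehicle-treated cells.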

[2] = NCI Yeast Anticancer Drug Screen. Data for the mec2-1 strain (AID 157); conditions: S. cerevisiae mec2-1 strain, at 50.0 µM, active compounds read high
Outline: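 Mutant yeast (mec2-1) grown with compound; growth inhibition relative to vehicle control reported.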

[3] = NCI Yeast Anticancer Drug Screen. Data for the sgs1 mgt1 strain (AID 161);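 also: 0% = growth of cultures given vehicle only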; conditions: S. cerevisiae sgs1 mgt1 strain, at 50.0 µM, active compounds read high
Outline: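 This yeast growth screen uses a strain with defined DNA-repair lesions; compound-treated growth is compared with vehicle-treated growth.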

[4] = NCI Yeast Anticancer Drug Screen. Data for the cln2 rad14 strain (AID 165);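 also: 0% = growth equal to vehicle treated cultures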; conditions: S. cerevisiae cln2 rad14 strain, at 50.0 µM, active compounds read high
Outline: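 Readout is yeast growth inhibition versus vehicle-treated controls, using a strain with cln2 and rad14 alterations exposed to compound.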

[5] = NCI Yeast Anticancer Drug Screen. Data for the bub3 strain (AID 167); conditions: S. cerevisiae bub3 mutant strain, at 50.0 µM, active compounds read high
Outline: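 Inhibition values come from growth of compound-treated mutant yeast normalised to vehicle-treated controls.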

[6] = NCI Yeast Anticancer Drug Screen. Data for the mlh1 rad18 strain (AID 175); conditions: S. cerevisiae mlh1 rad18 strain growth inhibition; at 50.0 µM; active compounds read high
Outline: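 Genetically defined yeast (DNA repair-deficient) exposed to compounds; growth inhibition determined relative to vehicle.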

Measured: growth inhibition

CCCCCCCCNC(=O)c1ccccc1C(=O)O
inactive: [1] 1.6% | [2] 14.9% | [3] 51.2% | [4] -32.8% | [5] 44.6% | [6] 13.4%

CCOC(CS(=O)(=O)CC(N)=O)OCC
inactive: [1] 6.3% | [2] 0.45% | [3] -3.75% | [4] -29.4% | [5] -11.8% | [6] 5.8%

CN(C)c1ccc(/C=C(\NC(=O)c2ccccc2)C(=O)Nc2ccccc2C(=O)NCc2ccccc2)cc1
inactive: [1] 9.95% | [2] 11.7% | [3] 14.8% | [4] 12.3% | [5] 5.95% | [6] 30.7%

CCOC(=O)CNc1c(OCc2ccccc2)c(=O)c1=O
inactive: [1] -8.05% | [2] -10.8% | [3] -18.1% | [4] -3.65% | [5] -16.2% | [6] 5.8%

CC(C)(C)OC(=O)NC(Cc1ccc(OC(C)(C)C)cc1)C(=O)N[C@H]1CC[C@H](C(=O)O)C1 (stereo not given in full)
inactive: [1] -6.6% | [2] -1.25% | [3] -8% | [4] -7.85% | [5] 11.2% | [6] 10%

CN(C)Cc1c(C(O)(c2ccccc2)c2ccccc2)cc2ccccc2c1Cl
inactive: [1] -12.8% | [2] -15.3% | [3] -25.6% | [4] -3% | [5] 1.05% | [6] -10.4%

O=C(O)c1ccccc1C(=O)Nc1ccc2ccccc2c1
inactive: [1] 15.9% | [2] -4.6% | [3] 5% | [4] 2.6% | [5] 7.55% | [6] 18.9%

CSCCC(NC(=O)c1c(Cl)ccc(Cl)c1Cl)C(=O)O (stereo not given)
inactive: [1] -8.45% | [2] -0.75% | [3] 18.6% | [4] -18.6% | [5] 0.6% | [6] -16.4%

CC(=O)Nc1cc(OC(C)=O)c(OC(C)=O)c2ccccc12
inactive: [1] -7.45% | [2] -6.9% | [3] -0.6% | [4] -1.55% | [5] -33.1% | [6] 1.1%

O=C1CS/C1=C/c1ccccc1
inactive: [1] 11.4% | [2] -2.95% | [3] -15.2% | [4] -68.7% | [5] -7.85% | [6] -5.15%

N#CC1=C(c2ccccc2)NNC(c2ccc(Cl)cc2)CC1=O (stereo not given)
inactive: [1] -18.1% | [2] -1.45% | [3] 2.4% | [4] 6.8% | [5] -22.6% | [6] 36.5%

O=C1CC(C2(O)C(=O)Nc3ccc([N+](=O)[O-])cc32)c2ccccc21 (stereo not given)
inactive: [1] -22% | [2] -19.1% | [3] -9.65% | [4] -5.4% | [5] 11.2% | [6] -39.4%

COc1cc2c(cc1OC)C(C#N)(C(c1ccccc1)c1ccccc1)N(C(=O)c1ccccc1)C=C2 (stereo not given)
inactive: [1] 16.9% | [2] 3.45% | [3] 1.35% | [4] -1.15% | [5] -0.7% | [6] 30.9%

c1ccc(CC(c2cccc3ccccc23)N2CCOCC2)cc1 (stereo not given)
inactive: [1] 22.2% | [2] 23.9% | [3] 39.7% | [4] -7.55% | [5] 30% | [6] 23.2%

Cc1ccc(-n2nc(C)cc2C)nn1
inactive: [1] -3.55% | [2] 11.2% | [3] -9.75% | [4] -25.7% | [5] 26.6% | [6] -13.8%

Cc1onc(-c2ccccc2)c1C(=O)N1CCCN2C(=O)c3ccccc3C21 (stereo not given)
inactive: [1] -0.3% | [2] -11.1% | [3] 15.8% | [4] 2% | [5] 22.3% | [6] 15.8%

COc1ccc(C(=O)C(C(=O)C(=O)Nc2ccc(Cl)c(Cl)c2)c2ccc(OC)cc2)cc1 (stereo not given)
inactive: [1] -0.6% | [2] 11.2% | [3] -34.4% | [4] 38.1% | [5] 8.95% | [6] -17.3%

CCOC(=O)Nc1ccc2c(c1Cl)C(=O)c1ccccc1C2=O
inactive: [1] -6.85% | [2] -18.1% | [3] -0.2% | [4] 5.65% | [5] 14.3% | [6] -15.6%

O=S(=O)(Nc1cccc(Cl)c1)c1ccc(F)cc1
inactive: [1] -8.45% | [2] -11.2% | [3] -13.2% | [4] -5.4% | [5] -11.3% | [6] 2.5%

CCCCC(NC(=O)c1cnc2ccccc2n1)C(=O)O (stereo not given)
inactive: [1] 22.2% | [2] 14% | [3] 15.3% | [4] 4.6% | [5] 22.3% | [6] 31.6%

CCOC(=O)/C=C/c1cccc(F)c1
inactive: [1] 19.2% | [2] -5.25% | [3] 7.85% | [4] 12% | [5] 12.2% | [6] 10.5%

Cc1cc(C)c(NC(=O)Nc2ccccc2F)cc1C
inactive: [1] 18.7% | [2] 19.6% | [3] 14.3% | [4] 24.7% | [5] 33.1% | [6] 8.85%

CCCCCCCCCCCCCCCCCCCOc1ccc(OCCCCCCCC)cc1
inactive: [1] 40.8% | [2] -11.8% | [3] 17.6% | [4] -11.2% | [5] 3.4% | [6] 3%

O=C(CC(=O)N(C(=O)c1ccccc1)c1ccc(Cl)cc1)N/N=C\c1ccccc1O
inactive: [1] 1.35% | [2] -5.4% | [3] 5.45% | [4] -1.85% | [5] 19.9% | [6] -15.4%

CC(C(N)=O)N1C(=O)C2C3CCC(O3)C2C1=O (stereo not given)
inactive: [1] -7.65% | [2] -6.65% | [3] -16.1% | [4] -44.8% | [5] -1.8% | [6] 3.1%

COC(=O)c1ccccc1/C=C1\Cc2cc3c(cc2C1=O)CCC3
inactive: [1] -31.6% | [2] -45% | [3] -1.45% | [4] 5.65% | [5] -4.45% | [6] -8.05%

O=C(Nc1ccc(Br)cc1)c1ccccc1
inactive: [1] 14.4% | [2] 20.9% | [3] 0.35% | [4] -31.5% | [5] 0.8% | [6] 22.1%

Cc1ccc(S(=O)(=O)N2CCCSCCN(S(=O)(=O)c3ccc(C)cc3)CCCSCC2)cc1
inactive: [1] -0.25% | [2] -32.5% | [3] -30.2% | [4] -9.4% | [5] -28.6% | [6] -24.4%

O=C1Nc2ccccc2/C1=N/N1C(=O)CSC1=S
inactive: [1] 28.6% | [2] 15% | [3] 32.5% | [4] 7.2% | [5] 15.6% | [6] 29.1%

C=C(Cl)/C(=C\Cl)CCC(Cl)C(C)C (stereo not given) (tested in a mixture with another compound)
active: [2] 78% | [3] 91% | [4] 72% | [5] 90.8% | [6] 89.3%
inactive: [1] 68.5%

O=c1ccc2c(-c3ccccc3S(=O)(=O)O)c3ccc(O)c(O)c3oc-2c1O
inactive: [1] 3.45% | [2] 13.3% | [3] -4.4% | [4] 11% | [5] 15.6% | [6] 4.4%

Cc1cn(C)c2c1-c1oncc1CC2
inactive: [1] -4.3% | [2] -14.7% | [3] 5.4% | [4] -7% | [5] -35.3% | [6] 2.3%

Cc1cc(NS(=O)(=O)c2ccc(Nc3c4ccccc4nc4c(C(=O)NCCN(C)C)cccc34)cc2)no1
inactive: [1] -37.8% | [2] 3.4% | [3] -41.5% | [4] 11.9% | [5] -22.7% | [6] -14.6%

CC(C)N(CC(c1ccccc1)C(O)(c1ccccc1)c1ccccc1)C(C)C (stereo not given)
inactive: [1] 16.1% | [2] 8% | [3] 17.5% | [4] 26.8% | [5] -0.75% | [6] 32.3%

COc1ccc(C2CCCCCC2OS(=O)(=O)c2ccc(C)cc2)c(OC)c1OC (stereo not given)
inactive: [1] 1.75% | [2] -4.55% | [3] -7.15% | [4] -14.8% | [5] 8.45% | [6] -9%

CCCCCCCCOC1OC(COC(C)=O)C(OC(C)=O)C(OC(C)=O)C1OC(C)=O (stereo not given)
inactive: [1] -3% | [2] 3.75% | [3] -4.45% | [4] 6.75% | [5] -35.5% | [6] -6.95%

COc1cc(C(=O)O)c([N+](=O)[O-])c(OC)c1OC
inactive: [1] -12.3% | [2] -6.35% | [3] -18.1% | [4] -11.2% | [5] -29.9% | [6] -7.5%

COc1ccc(S(=O)(=O)N2OC2c2ccccc2)cc1 (stereo not given)
inactive: [1] -22.2% | [2] 2.65% | [3] 14.7% | [4] 10% | [5] 1.65% | [6] -6%

CCCC1CCN(c2ccc([N+](=O)[O-])cc2[N+](=O)[O-])CC1
inactive: [1] 1.75% | [2] -4.75% | [3] 9.65% | [4] -19.2% | [5] 38.2% | [6] -1.15%

Cc1ccc(C(=O)C(O)c2ccc(C)cc2)cc1 (stereo not given)
inactive: [1] 35.6% | [2] -34.6% | [3] 4.95% | [4] -24.1% | [5] 0.55% | [6] -7.05%
